# Source: PubChem (National Center for Advancing Translational Sciences (NCATS))
# In the library only some 12% were active in any assay of this set; here they are far more common.
# Sm TGR inh: blocks Schistosoma mansoni thioredoxin glutathione reductase; AID 485364; Potency, µM (top dose mostly 114 µM), for the others: top-dose activity change, negative = inhibition, actives largely listed as inhibitors; purified TGR, DTNB reduction, TNB absorbance 405 nm; hit rate 3% among 360,000; Q962Y6; note: % is set by controls: 0 for no effect and ±100 for the full control effect; nearly all actives have a fitted effect of over 60% in size
#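 TGR 20 nM + NADPH 100 uM (dispensed conc.), cpd preinc 15 min RT; start with NADPH (500 uM addition) then DTNB (15 mM addition). Kinetic TNB absorbance, 405 nm filter. Four-parameter Hill fit across titration.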
# AmpC no deterg: AmpC beta-lactamase inhibition without detergent | Potency, µM (titrated, usually from 57.1 µM), without a hit: at the highest dose activity change, negative = inhibition, most hits filed as inhibitors | AmpC nitrocefin hydrolysis, absorbance 480 nm, 0.0001% Triton | hit rate 0.52% among 330,000 | P00811;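 note: plate controls were no compound for no effect and no enzyme for full effect; nearly all actives have a fitted effect of over 20% in size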
# Target sequence (P00811 whole entry, looked up): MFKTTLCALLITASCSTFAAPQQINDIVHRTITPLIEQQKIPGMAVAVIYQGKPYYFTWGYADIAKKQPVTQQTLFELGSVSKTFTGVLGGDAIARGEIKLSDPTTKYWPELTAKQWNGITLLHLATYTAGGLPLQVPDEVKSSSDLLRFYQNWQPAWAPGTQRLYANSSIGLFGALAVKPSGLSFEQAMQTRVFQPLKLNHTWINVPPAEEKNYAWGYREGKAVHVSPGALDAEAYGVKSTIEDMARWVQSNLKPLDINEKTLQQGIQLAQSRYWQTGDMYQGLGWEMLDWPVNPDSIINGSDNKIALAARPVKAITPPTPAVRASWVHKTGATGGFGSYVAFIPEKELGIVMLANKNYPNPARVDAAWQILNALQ
#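 20 mM phosphate pH 7.0 + 0.01% (detergent screen) or 0.0001% Triton X-100; 5.3 nM AmpC reagent; cpd preinc 15 min RT; nitrocefin (800 uM stock) to start; A480 q20 s × 4 min; Activity was normalised to no-enzyme and no-compound control wells.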
# Pf growth 96h: P. falciparum growth inhibition at 96 hour, primary screen for plastid delayed-death inhibitors. P. falciparum luciferase reporter growth, 96 h. Potency, µM (titrated, usually from 28.7 µM), without a hit: at the highest dose activity change, negative = inhibition, most hits filed as inhibitors. hit rate 6.9% among 320,000. AID 504834; note: % is set by controls: 0 for no effect and ±100 for the full control effect
#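 Erythrocytes infected with luciferase-expressing P. falciparum were dispensed at 2% hematocrit and 0.05% parasitemia (final), then incubated with compounds 96 hours at 37 C in 5% CO2. Luminescence after detection reagent addition reported growth.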
# SARS PLpro yeast: blocks SARS-CoV papain-like protease in a yeast assay | S. cerevisiae expressing SARS-CoV PLpro, growth rescue | Potency, µM (top dose mostly 32.9 µM), for the others: at the top dose activity, positive = growth rescue, usual class: activators | hit rate 0.19% among 330,000; calls by dose curve; note: 0% is about no effect; nearly all actives have a fitted effect of over 55% in size
# Pf growth 48h: P. falciparum growth inhibition at 48 hours (one generation); P. falciparum luciferase growth in erythrocytes, 48 h; Potency, µM (highest dose often 28.7 µM), for the others: at the top dose activity change, negative = inhibition, actives largely listed as inhibitors; hit rate 5.9% among 310,000; note: % is set by controls: 0 for no effect and ±100 for the full control effect
#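 Compounds are pin-transferred into medium, infected erythrocytes (2% hematocrit, 0.1% parasitemia final) are added, and plates sit one parasite generation at 37 C in 5% CO2. Detection reagent is then added and luminescence measured.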
# AmpC inh detg: AmpC beta-lactamase inhibition with detergent present; P00811; AmpC hydrolysis of nitrocefin, absorbance 480 nm, 0.01% Triton; Potency, µM (doses to about 114 µM), without a hit: at the top dose activity change, negative = inhibition, actives largely listed as inhibitors; hit rate 0.041% among 370,000; AID 485294;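 note: 0% = no-compound wells and -100% = no-enzyme wells; nearly all actives have a fitted effect of over 25% in size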
#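 AmpC (5.3 nM in the dispensed reagent) in 20 mM phosphate pH 7.0 with 0.01% (detergent screen) or 0.0001% Triton X-100 was preincubated with compounds for 15 min at room temperature. Nitrocefin was then added from an 800 uM solution, and hydrolysis was followed at 480 nm.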
# * marks the source's active call; other numbers are inactive results; ? = inconclusive; · = no result shown; [ ] = another dose, or the depositor's remark. Unless noted, calls come from the whole dose curve; as a rule, active = well fitted curve in the direction sought with a large enough effect; inconclusive = small, poorly fitted or top-dose-only effect, or another doubt; inactive = no such curve, though single readings can be large; an effect the other way counts as inactive or inconclusive. Potency is the fitted concentration of half-maximal effect.
SMILES,Sm TGR inh,AmpC no deterg,Pf growth 96h,SARS PLpro yeast,Pf growth 48h,AmpC inh detg
COC(=O)c1ccccc1NC(=S)NC(=O)c1ccc2c(c1)OCO2,11µM*,-25%,?,-1%,21%,-13%
O=c1c2oc3ccccc3c2n(Cc2ccccc2Cl)c(=O)n1Cc1ccco1,-27%,·,·,·,·,2%
COc1ccc(CCNC(=O)C(=O)NCC(c2ccc3c(c2)OCO3)N2CCOCC2)cc1 (centres undefined),6%,·,·,·,·,3%
O=C(/C=C/c1ccco1)NCC1COc2ccccc2O1 (centres undefined),0.89µM*,2%,-11%,-2%,6%,0%
Cc1ccc(NC(=O)CN(C)C(=O)COC(=O)c2ccc(NC(=O)CC#N)cc2)cc1,·,?,·,29%,·,·
CCCCCn1c(SCC#N)nc2cc(C(=O)NCC3CCCO3)ccc2c1=O (centres undefined),6%,-9%,4.7µM*,2%,7%,3%
CCn1cc(C(=O)NCCc2ccccc2)c(=O)c2cc(F)c(N3CCN(C)CC3)cc21,-18%,232%,?,4%,10µM*,1%
COc1ccc(N(CC(=O)N2CCN(c3ccccc3)CC2)S(=O)(=O)c2c(C)noc2C)cc1,5%,95%,-28%,-3%,·,?
CCOC(=O)c1cnc(SCC(=O)NCc2cccs2)nc1N,13%,-12%,57%,4%,12%,8%
COc1cc(OC)cc(-c2c(C#Cc3ccsc3)c3cc(-c4cccc5[nH]ccc45)ccc3n2C)c1,-19%,-19%,3.3µM*,2%,12µM*,2%
O=C(CCc1nnc2n(Cc3ccccc3Cl)c(=O)c3ccccc3n12)Nc1ccc(F)cc1,7%,·,·,·,·,20%
CCCCNC(=O)c1ccc2c(c1)N(Cc1ccc(F)cc1)C(=O)c1ccccc1S2=O (centres undefined),6%,·,·,·,·,-2%
CCCCn1c(-c2ccco2)nc2ccccc2c1=O,56µM*,-7%,18%,7%,-8%,4%
COc1ccc(NC(=O)c2cc(=O)c3ccccc3o2)cc1Cl,3%,-8%,-14%,6%,?,5%
CCN(CC)c1ccc(C=C2C(=O)N(C)C(=S)N(C)C2=O)o1,45µM*,-36%,19%,-6%,34%,1%
CCOC(=O)c1c[nH]c2ccc3ccccc3c2c1=O,-8%,-14%,4.7µM*,?,?,-5%
CCOC(=O)c1ccc(NC(=O)c2cccc3c(=O)c4c([nH]c23)CCCC4)cc1,0%,·,·,·,·,22%
COc1ccc(CCNc2oc(-c3ccccc3OC)nc2C#N)cc1,14µM*,-3%,-28%,-15%,-27%,?
CCOc1ccc2nc(N(CCCN(C)C)C(=O)c3ccc(S(=O)(=O)N4CCc5ccccc5C4)cc3)sc2c1,0%,169%,?,9%,?,2%
CC(C)(C)C(=O)NCC12C=CC(O1)C1C(=O)N(c3ccccc3)C(=O)C12 (centres undefined),1.6µM*,-30%,2.1µM*,-111%,27%,?
CCc1cccc(NC(=O)CSc2nc3c(c(=O)[nH]2)CCCC3)c1,-9%,-56%,8.3µM*,-24%,-9%,-14%
CC(C)c1nnc(NC(=O)c2nc(S(=O)(=O)Cc3ccccc3)ncc2Cl)s1,40µM*,-28%,29%,1%,-11%,?
COc1cccc(-c2nc(-c3ccc(NC(=O)c4cccnc4)cc3)no2)c1,0%,-21%,12µM*,-3%,?,-12%
CN(C)c1ccc(CNC(=O)Cn2ccc3cc(S(=O)(=O)N4CCCCCC4)ccc32)cc1,?,·,·,·,·,2%
CC1C(c2ccccc2)N(C)C(c2ccccc2)CC1(O)c1ccccc1 (centres undefined),12%,-2%,·,-1%,60%,1%
SMILES,Sm TGR inh,AmpC no deterg,Pf growth 96h,SARS PLpro yeast,Pf growth 48h,AmpC inh detg
O=C(NC1CCCCCC1)C1c2ccccc2C(=O)N1Cc1cccs1 (centres undefined),-16%,-37%,29%,8%,-35%,?
COc1ccccc1CNC(=O)c1cnc(N(C)C)nc1,-4%,·,·,·,·,0%
NC(N)=NCc1cccc(I)c1,1%,-9%,11µM*,·,?,-12%
COc1ccccc1C(=O)NCC(=O)OCC(=O)c1cccc2ccccc12,0%,-16%,30%,-8%,-18%,?
CCOC(=O)C1CCN(c2ncnc3c2nc2n3CCCCC2)CC1,1%,·,·,·,·,6%
CN(c1ccccc1)S(=O)(=O)c1cccc(C(=O)NC2CCCC2)c1,·,-22%,·,5%,·,·
CN(Cc1ccccc1)Cc1c(O)ccc2ccccc12,0.89µM*,-24%,?,2%,-4%,-20%
CCOC(=O)N1CCC(NC(=O)c2sc3nc4n(c(=O)c3c2C)CCCC4)CC1,3%,-11%,2.3µM*,-3%,·,-6%
COc1ccc(Cl)cc1NC(=S)NCCSc1ccc(C)cc1,1%,-32%,12µM*,-99%,-16%,-5%
Cc1ccc2c(c1)c1c3n2CCCN(Cc2ccccc2)C3CCC1 (centres undefined),1%,-16%,·,0%,0.93µM*,?
COc1cccc(C2CC(c3ccc(C)cc3)=NN2C(=O)c2ccccc2F)c1OC (centres undefined),1%,54%,4.1µM*,-3%,5.2µM*,-9%
CCN(C(=O)CN1CCN(S(=O)(=O)c2cc(Cl)ccc2Cl)CC1)c1c(N)n(Cc2ccccc2)c(=O)[nH]c1=O,5%,231%,?,4%,-14%,-8%
O=[N+]([O-])c1ccc2ccn(C3OCC(O)C(O)C3O)c2c1 (centres undefined),·,-21%,1%,1%,12%,0%
Cc1noc(NS(=O)(=O)c2ccc(NC(=O)c3ccc(Br)cc3)cc2)c1C,-11%,·,·,·,·,-3%
CC1=C(C#N)C(c2ccoc2)C(C(=O)OCc2ccccc2)=C(N)S1 (centres undefined),0%,-29%,77%,-8%,-38%,-2%
COC(=O)c1c(S(N)(=O)=O)c2ccccc2n1C,-26%,-14%,14%,5%,20%,-17%
COC(=O)c1cc(-c2ccc(S(=O)(=O)N3CCCC3)cc2)c(C(F)(F)F)s1,-5%,17%,?,-2%,?,-9%
